The list is not random: actives were taken first. Their share in the collection is about 19%.
HT1080NT lethal: kills 2HG-producing HT-1080-NT fibrosarcoma cells; HT-1080-NT fibrosarcoma viability, CellTiter-Glo ATP luminescence, 48 h; AID 686970; Potency, µM (highest dose often 46.1 µM), inactives show at the highest dose activity, negative = less viability, usual class: cytotoxic; 360,000 tested, 1.6% active;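 also: NT is the 2HG producing partner of a matched IDH1 knockdown line; 0% = DMSO-treated cells and -100% = media-only wells without cells; nearly all actives have a fitted effect of over 55% in size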
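Fibrosarcoma NT cells, 750 per well in 5% FBS RPMI, were exposed to compound for 48 hours. Viability: CellTiter-Glo luminescence.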
KB-3-1 cytotox: KB-3-1 parental cell cytotoxicity. KB-3-1 viability, CellTiter-Glo ATP luminescence, 72 h. Potency, µM (doses to about 46.1 µM), usual class: cytotoxic. 400,000 tested, 1.4% active. AID 1347075; also: nearly all actives have a fitted effect of over 60% in size
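KB-3-1 cells, DMEM (no phenol red) + 10% FBS; compound by pin transfer, 72 h, 37 °C. Readout: CellTiter-Glo luminescence after 10 min. Data normalized, curve-fitted.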
KB-V1 cytotox: kills drug-selected multidrug resistant KB-V1 cells | KB-V1 MDR cells viability, CellTiter-Glo, 72 h | Potency, µM (titrated, usually from 46.1 µM), most hits filed as cytotoxic | 400,000 tested, 3.4% active | AID 1347076; also: nearly all actives have a fitted effect of over 60% in size
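qHTS viability screen in drug-selected KB-V1 MDR cells: 72 h compound treatment at 37 degrees C, ATP luminescence end point.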
DT40 TDP1 no CPT: qHTS for Inhibitors of human tyrosyl-DNA phosphodiesterase 1 (TDP1): qHTS in cells in absence of CPT; Potency, µM (top dose mostly 46.2 µM), for the others: at the top dose activity change, negative = growth inhibition, hits mostly inhibitors; 420,000 tested, 15% active; DT40 Tdp1-/- hTDP1 cells, no CPT, ATP luminescence, 48 h; AID 686978, 2013; also: nearly all actives have a fitted effect of over 55% in size
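Luminescent ATP content (CellTiter-Glo) served as the growth readout. Knockout chicken DT40 cells expressing human TDP1 were exposed to compounds without camptothecin for a minimum 48 hr at 37 °C.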
DT40 TDP1 CPT: DT40-hTDP1 cell growth loss with CPT; chicken DT40 Tdp1-/-;hTDP1 cells + 20 nM CPT, ATP luminescence, 48 h; Potency, µM (titrated, usually from 46.2 µM), for the others: at the highest dose activity change, negative = growth inhibition, most hits filed as inhibitors; 420,000 tested, 12% active; AID 686979; also: nearly all actives have a fitted effect of over 55% in size
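Cell growth measured by CellTiter-Glo luminescence after a minimum 48 h, 37 C compound exposure with 20 nM CPT in Tdp1-knockout DT40 cells stably expressing hTDP1, seeded 400/well; qHTS titration format.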
HT1080 IDH1KD tx: HT-1080 IDH1 knockdown cell toxicity (counter line); HT-1080 IDH1 knockdown viability, ATP luminescence, 48 h; Potency, µM (titrated, usually from 46.1 µM), inactives show at the top dose activity, negative = toxicity, most hits filed as cytotoxic; 360,000 tested, 2% active;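 also: 0% = DMSO wells and -100% = cell-free medium wells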
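In this qHTS, HT-1080 cells depleted of IDH1 are exposed for 48 h at 37 °C to compound titrations. Toxicity is scored from CellTiter-Glo luminescence, with DMSO as full viability and medium alone as none.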
The depositor's hits bear a star; i = inactive; ? = inconclusive; nt = no result given; [ ] = remark or other dose. Calls follow the shape of the dose curve; as a rule, active = well fitted curve in the direction sought with a large enough effect; inconclusive = small, poorly fitted or top-dose-only effect, or another doubt; inactive = no such curve, though single readings can be large; an effect the other way counts as inactive or inconclusive. Unless noted, % is scaled to controls: 0 for no effect and ±100 for the full control effect; potency is read from the fitted curve at half-maximal effect.

SMILES	HT1080NT lethal	KB-3-1 cytotox	KB-V1 cytotox	DT40 TDP1 no CPT	DT40 TDP1 CPT	HT1080 IDH1KD tx
CC(C)CCNC(=O)c1csc2c1CCCCC2	7%	i	i	?	2%	0%
CCc1nnc(NC(=O)c2ccc3c(=O)n4c(nc3c2)CCC4)s1	1%	i	i	?	-28%	-2%
CS(=O)(=O)N1CCC(C(=O)N2CCN(c3cccc(Cl)c3)CC2)CC1	?	i	?	-29%	1%	2%
CC1=CC(c2ccccc2)n2ncnc2N1 (configuration not stated)	?	i	i	2%	5%	16%
Cc1nc2c3ccccc3nc(SCC(=O)c3ccc(Cl)cc3)n2n1	10%	i	10µM*	18µM*	?	19%
C=CC[C@@H](CC(=O)N(CCO)Cc1ccccc1)C(=O)N[C@@H](COC(=O)[C@@H](CC=C)CC(=O)OC(C)(C)C)Cc1c[nH]c2ccccc12	?	?	i	21µM*	26µM*	?
CCc1cc(=O)oc2c(CNCc3c(F)cccc3Cl)c(O)ccc12	9%	i	i	-2%	18µM*	0%
C#CCN(C[C@@H]1[C@@H](OC(=O)NC2CC2)[C@@H](OC(=O)NC2CC2)CN(C(=O)OC(C)C)N1C(=O)OC(C)C)S(=O)(=O)c1ccc(C)cc1	-1%	i	i	16µM*	?	-4%
O=C(c1ccsc1)N1CCCC(N2CCN(c3ccccc3F)CC2)C1 (configuration not stated)	-6%	i	i	?	-27%	-18%
COc1ccc(C(=O)N2CCN(S(=O)(=O)c3ccc(C)cc3C)CC2)cc1OC	-2%	i	i	?	-24%	0%
Nc1[nH]c(C(=O)c2ccccc2)c(-c2ccc(F)cc2)c1C(=O)NCCc1c[nH]c2ccccc12	4%	?	?	23µM*	?	3%
CCc1nccn1C(=O)c1cnn2c(C(F)F)cc(-c3ccc(C)cc3)nc12	2%	?	?	15µM*	21µM*	2%
Cc1nc(N2CCN(C(=O)c3cnccn3)CC2)c2c3c(sc2n1)CC(C(C)(C)C)CC3 (configuration not stated)	9%	i	i	-26%	0%	7%
C=CCc1c(C)nc2ccc(C(=O)OCC)cc2c1Cl	0%	?	i	-26%	?	-17%
O=C(CN1CCN(c2ccccc2F)CC1)c1ccc(O)c(O)c1	-3%	?	i	10µM*	23µM*	-24%
Nc1ncnc(NCc2ccccc2)c1[N+](=O)[O-]	-1%	i	i	-18%	-12%	0%
O=C(c1nn2c(C(F)(F)F)cc(-c3cccs3)nc2c1Br)N1CCCc2ccccc21	-23%	?	?	8.2µM*	9.2µM*	?
CCOc1ccccc1/C=N/n1c(C2CCCCC2)n[nH]c1=S	3%	i	i	-1%	-21%	4%
CCOC(=O)c1cnc2ccc(Br)cc2c1NCCN1CCOCC1	nt	i	i	21µM*	21µM*	nt
Cc1ccc(C)c(N2CCN(c3cnn(-c4nc5ccccc5s4)c(=O)c3Cl)CC2)c1	7%	i	i	9.2µM*	9.2µM*	8%
COC(=O)c1ccc(NCCc2csc(-c3ccc(C)cc3)n2)c([N+](=O)[O-])c1	1%	i	i	-11%	-12%	0%
CC(C)(CC(=O)O)CC(=O)NCc1c(Cl)cccc1Oc1ccccc1	-4%	i	?	-2%	-6%	2%
CCc1ccc(NC(=O)N2CCOc3ccc(Cl)cc32)cc1	nt	nt	nt	13µM*	-19%	nt
Cc1ccc(SCc2nc(-c3ccncc3)no2)cc1	-3%	i	i	13µM*	5.8µM*	-2%
COC(=O)Cc1ccc(OC2(C)CCN(Cc3ccccc3)C2)cc1 (configuration not stated)	?	i	i	-18%	-21%	22%
SMILES	HT1080NT lethal	KB-3-1 cytotox	KB-V1 cytotox	DT40 TDP1 no CPT	DT40 TDP1 CPT	HT1080 IDH1KD tx
COc1ccc(C2c3cc(OC)c(OC)cc3CC(=O)N2c2ccc(C)cc2)cc1 (configuration not stated)	nt	i	i	21µM*	13µM*	nt
COc1ccc(-c2csc(N(CCCN(C)C)C(=O)c3ccc(F)cc3)n2)cc1	-21%	i	?	?	-35%	?
Cc1ccc(-c2cc(C(F)F)n3ncc(C(=O)N4CCc5ccccc54)c3n2)cc1	2.9µM*	i	5.8µM*	1.8µM*	1.8µM*	2.3µM*
O=C(C[C@@H]1C/C=C\CCC(=O)OC[C@@H]2CCCN2C1=O)N[C@@H](CO)Cc1ccccc1	15%	?	i	11%	-10%	9%
COc1cccc(NC(=O)CSc2nc3c(oc4ccccc43)c(=O)[nH]2)c1	1%	i	i	23µM*	-15%	-2%
COc1ccccc1N1CC(C(=O)Nc2ccccc2N2CCCC2)CC1=O (configuration not stated)	-5%	i	i	-4%	-28%	-13%
CCc1ccccc1NC(=O)C1CCN(S(=O)(=O)c2ccc(N3CCCC3=O)cc2)CC1	-3%	i	i	-38%	-28%	1%
Cc1ccc(NC(=O)c2ccc(NC(=O)N3CCSc4ncccc43)cc2)c(Cl)c1	nt	i	i	?	?	nt
CCOc1ccccc1NC(=O)COc1ccc(S(=O)(=O)NC2CCCCC2)cc1	nt	i	i	?	?	nt
CC(=O)Nc1ccc2c(c1)C(=O)c1ccccc1C2=O	-6%	i	i	?	?	-3%
Clc1ccc(-c2nc3c4ccccc4ccn3c2Cc2ccsc2)cc1	-14%	i	?	10µM*	10µM*	-1%
O=C(c1ccc(S(=O)(=O)NCC2CCCO2)cc1)N1CCc2ccccc21 (configuration not stated)	-2%	?	?	21µM*	21µM*	-1%
Cc1cccc(C)c1OCC(O)CN1CCN(c2ccccn2)CC1 (configuration not stated)	10%	i	i	-6%	4%	9%
O=C(NCC1CCCN(C(=O)c2cccnc2)C1)c1ccc(-c2ccccc2)cc1 (configuration not stated)	-2%	i	?	23µM*	?	1%
COc1ccc(CNC(=O)c2ccc(NC(=O)N3CCSc4ccccc43)cc2)cc1	nt	i	i	?	?	nt
